For 14 molecules, growth results are on record in PubChem BioAssay (NCI).

The panel holds about 83,000 compounds, 20% with a hit somewhere; the sample as a whole holds those more often.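 Step 1: grow cells in 96-well plates. Step 2: add test compound at a single concentration. Step 3: incubate 48 h. Step 4: record percent growth.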 A number with no mark means an inactive call. Activity calls are given as the source filed them. The calls were made as follows: active = growth percent below 10; inactive = the rest.

Some test systems named below: T-47D breast; BT-549 breast; MDA-MB-435 melanoma; SW-620 colon; MCF7 breast; HCT-116 colon; HCC-2998 colon; KM12 colon.
What all share (experiment): NCI-60 one-dose screen, 48 h (100 = growth as untreated, 0 = no growth, -100 = all killed)
What all share (settings): 10 µM unless noted

In the case of `Nc1nc(N)nc(NCc2ccccc2)n1`, the growth in the experiment on T-47D breast was 98.2%; with BT-549 breast, 106%; in the experiment on MDA-MB-435 melanoma, 112%; in the experiment with SW-620 colon, 112%; in the experiment on MCF7 breast, 95.8%; in the experiment on HCT-116 colon, 106%. In addition, the growth with HCC-2998 colon was 94.7%; with KM12 colon, 104%.
Regarding `Cn1c(COC(=O)N2CCCCC2)nc2c(N3CCOCC3)nc(-c3ccccc3)nc21`, the growth in the experiment on T-47D breast is -38.4% (active); with BT-549 breast, -37.7% (active); in the experiment on MDA-MB-435 melanoma, -81.9% (active); in the experiment on SW-620 colon, -69.1% (active); in the experiment on MCF7 breast, -65.3% (active); in the experiment on HCT-116 colon, -59.3% (active). Also, the values for the growth in the experiment on HCC-2998 colon and in the experiment on KM12 colon were -76.4% (active) and -73.8% (active), respectively.
On to `COc1cc2oc(-c3cccc(C(=O)Nc4ccc(Cl)cc4)c3)cc(=O)c2c(OC)c1OC`, for which the growth is 24.2% with T-47D breast; 38.5% in the experiment with BT-549 breast; 37.5% with MDA-MB-435 melanoma; 50.4% in the experiment on SW-620 colon; 17.2% with MCF7 breast; 15.3% with HCT-116 colon. The growth is 22.6% in the experiment with HCC-2998 colon and 26.3% in the experiment with KM12 colon.
Turning to `N#Cc1c(Nc2ccccc2)nn2cc(-c3nc4ccccc4s3)c(N)nc12`, the growth in the experiment on T-47D breast was 68.9%; in the experiment on BT-549 breast it was 67.2%; in the experiment on MDA-MB-435 melanoma, 93.6%; with SW-620 colon, 72.2%; with MCF7 breast, 63.3%; in the experiment on HCT-116 colon it was 76.4%. The growth in the experiment on KM12 colon was 88.2%.
With `CC(=O)c1cccc(NS(=O)(=O)c2cccc(C(=O)Nc3ccc(Br)cc3)c2)c1`, the growth with T-47D breast was 26.7% [25 µM]; in the experiment with BT-549 breast it was 46.9% [25 µM]; with MDA-MB-435 melanoma, 37.6% [25 µM]; with SW-620 colon, 67.4% [25 µM]; in the experiment on MCF7 breast, 49% [25 µM]; in the experiment on HCT-116 colon it was 39.9% [25 µM]. The growth is 79.7% [25 µM] in the experiment with HCC-2998 colon and 56% [25 µM] in the experiment with KM12 colon.
Turning to `Cc1c2c(cc[n+]1Cc1ccc(F)cc1)c1ccc(OCc3cccc(F)c3)cc1n2Cc1cccc(F)c1`, the growth with T-47D breast was -75.8% (active); with BT-549 breast, -88.3% (active); with MDA-MB-435 melanoma it was -91.8% (active); with SW-620 colon it was -87.6% (active); in the experiment on MCF7 breast it was -76.7% (active); in the experiment on HCT-116 colon, -92.1% (active). Besides, the growth with HCC-2998 colon is -92.5% (active); with KM12 colon, -98.8% (active).
For `CC(C)CCSc1nc(NNC(N)=O)c(C#N)c(-c2ccccc2)n1`, the growth is 99.9% with T-47D breast; 46.7% in the experiment on BT-549 breast; 109% in the experiment with MDA-MB-435 melanoma; 112% in the experiment on SW-620 colon; 103% with MCF7 breast; 38.3% in the experiment on HCT-116 colon. In addition, the growth in the experiment on HCC-2998 colon is 102%; in the experiment on KM12 colon it was 110%.
For `CN1CCN(Cc2ccc(NC(=O)c3cncc(C#Cc4cnccc4C(F)(F)F)c3)cc2C(F)(F)F)CC1`, the growth in the experiment on T-47D breast was 92.2%; with BT-549 breast, 91.8%; in the experiment with MDA-MB-435 melanoma, 54.7%; with SW-620 colon it was 62.8%; with MCF7 breast, 49%; with HCT-116 colon, 29.1%. Further, the growth in the experiment with HCC-2998 colon was 65.7%; in the experiment with KM12 colon it was 20.8%.
On to `COc1ccc(Nc2nc(N)nc3c2CCc2occc2-3)cc1`, for which the growth with T-47D breast was 83.4%; with BT-549 breast it was 78.3%; in the experiment on MDA-MB-435 melanoma, 105%; with SW-620 colon it was 106%; in the experiment with MCF7 breast it was 78.7%; in the experiment with HCT-116 colon, 90%. In addition, the growth in the experiment on HCC-2998 colon was 108%; with KM12 colon it was 95.9%.
Consider `Cc1n[nH]c(C)c1-c1c(C)n[nH]c1C`, for which the growth was 18.7% in the experiment with T-47D breast; 2.96% (active) in the experiment on BT-549 breast; -35.9% (active) with MDA-MB-435 melanoma; -26.1% (active) in the experiment with SW-620 colon; 10.3% in the experiment with MCF7 breast; -44.1% (active) in the experiment on HCT-116 colon. The growth with HCC-2998 colon is 4.99% (active); in the experiment with KM12 colon, -19.3% (active).
Consider `O=C(NCCN1CCOCC1)OCc1nc2nc(Cl)nc(N3CCOCC3)c2[nH]1`, for which the growth is 63.2% in the experiment on T-47D breast; 13.1% in the experiment on BT-549 breast; -28.9% (active) with MDA-MB-435 melanoma; 23.9% in the experiment with SW-620 colon; 20.2% with MCF7 breast; 8.45% (active) in the experiment with HCT-116 colon. Further, the values for the growth with HCC-2998 colon and in the experiment on KM12 colon were 77.8% and 3.29% (active), respectively.
Turning to `COc1ccccc1/C=C1\COc2ccc(-c3ccccc3)cc2C1=O`, the growth in the experiment on T-47D breast was 14%; in the experiment on BT-549 breast, 12%; with MDA-MB-435 melanoma, -45% (active); in the experiment with SW-620 colon it was 16.8%; with MCF7 breast, -9.07% (active); in the experiment on HCT-116 colon it was 5.64% (active). The figures for the growth in the experiment on HCC-2998 colon and in the experiment with KM12 colon were 51.6% and -32% (active), respectively.
Consider `NC(=O)c1cccc(-c2ccccc2N2CCCCC2)c1`, for which the growth with T-47D breast is 83%; in the experiment on BT-549 breast, 101%; in the experiment on MDA-MB-435 melanoma it was 100%; in the experiment with SW-620 colon it was 108%; in the experiment on MCF7 breast, 92.5%; in the experiment with HCT-116 colon, 89.4%. Besides, the values for the growth in the experiment on HCC-2998 colon and with KM12 colon were 102% and 99.1%, respectively.
As for `CC(=O)O[C@H]1CC[C@@]2(C)[C@@H](CC[C@@H]3[C@@H]2CC[C@@]2(C)[C@H]3CC[C@]2(O)C(C)=O)C1`, the growth in the experiment on T-47D breast was 103%; in the experiment with BT-549 breast it was 92.5%; in the experiment with MDA-MB-435 melanoma, 104%; in the experiment on SW-620 colon, 104%; with MCF7 breast, 105%; in the experiment with HCT-116 colon it was 99.1%. Further, the growth in the experiment with HCC-2998 colon was 96.5%; in the experiment on KM12 colon, 107%.
